HCMV inh: inhibitors of human cytomegalovirus; HFF cells, HCMV-luciferase reporter, 72 h; hits give low values; activity change, negative = inhibition, % at 57.5 µM; 410,000 tested, 4.5% active; in the data active = activity change below about -60%; inconclusive = no clear call, values can overlap the other calls; inactive = above about -39%
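Human foreskin fibroblasts infected with luciferase-reporter HCMV at MOI 1 PFU/cell, compounds at two doses. Luciferase measured 72 h post infection; normalized to buffer-only basal and Salinomycin (10uM) controls.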
Pf growth 96h: P. falciparum growth inhibition at 96 hour, primary screen for plastid delayed-death inhibitors | P. falciparum luciferase reporter growth, 96 h | Potency, µM (titrated, usually from 28.7 µM), inactives show top-dose activity change, negative = inhibition, most hits filed as inhibitors | 320,000 tested, 6.9% active; note: potency is the fitted concentration of half-maximal effect
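Luminescence readout: decreased luciferase signal marks inhibited growth of reporter-expressing P. falciparum in infected red cells (2% hematocrit, 0.05% parasitemia final), exposed to compound two generations (96 h, 37 C, 5% CO2).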
Pf growth 48h: inhibits P. falciparum growth in the first generation, 48 h; P. falciparum luciferase growth in erythrocytes, 48 h; Potency, µM (titrated, usually from 28.7 µM), for inactives: top-dose activity change, negative = inhibition, most hits filed as inhibitors; 310,000 tested, 5.9% active; AID 504832; note: potency is the fitted concentration of half-maximal effect
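Compounds are pin-transferred into medium, infected erythrocytes (2% hematocrit, 0.1% parasitemia final) are added, and plates sit one parasite generation at 37 C in 5% CO2. Detection reagent is then added and luminescence measured.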
Sm TGR block: inhibitors of Schistosoma mansoni thioredoxin glutathione reductase. Q962Y6. purified TGR, DTNB reduction, TNB absorbance 405 nm. Potency, µM (doses to about 114 µM), for the others: at the top dose activity change, negative = inhibition, usual class: inhibitors. 360,000 tested, 3% active. AID 485364; note: potency is the fitted concentration of half-maximal effect; nearly all actives have a fitted effect of over 60% in size
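First, TGR (20 nM dispensed) and NADPH were mixed with compound. Second, a 15 min room-temperature incubation followed. Third, further NADPH and then DTNB were added to start the reaction. Finally, TNB absorbance was monitored kinetically.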
Giardia FBPA inh: inhibitors of Giardia lamblia fructose-1,6-bisphosphate aldolase; Potency, µM (highest dose often 59.6 µM), for the others: at the top dose activity, negative = inhibition, actives largely listed as inhibitors; purified Giardia FBPA; A8B2U2; AID 2451; 290,000 tested, 0.71% active; note: potency is the fitted concentration of half-maximal effect; nearly all actives have a fitted effect of over 55% in size
Target sequence (A8B2U2 whole entry, looked up): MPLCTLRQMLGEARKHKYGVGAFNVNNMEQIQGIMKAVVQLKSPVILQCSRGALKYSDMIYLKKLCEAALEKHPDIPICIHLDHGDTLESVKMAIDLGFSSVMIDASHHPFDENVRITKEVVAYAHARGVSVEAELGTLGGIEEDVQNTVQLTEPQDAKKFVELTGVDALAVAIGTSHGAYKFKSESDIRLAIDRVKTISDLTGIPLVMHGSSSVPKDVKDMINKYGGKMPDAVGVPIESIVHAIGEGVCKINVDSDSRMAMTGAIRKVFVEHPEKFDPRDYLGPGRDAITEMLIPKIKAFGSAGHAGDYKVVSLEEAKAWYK
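40 nM FBPA preincubated 10 min at RT with compound (up to 57.5 uM final), then substrate plus GAPDH/TPI/NAD/arsenate coupling and diaphorase/resazurin added. Fluorescence read after 20 min at RT, 525/598 nm.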
* hit, by the source's call; [ ] = dose if it differs, or a comment. Most compounds without a hit are left out; they make up all but 14% or so of the library. Unless noted, calls come from the whole dose curve; as a rule, active = well fitted curve in the direction sought with a large enough effect; inconclusive = small, poorly fitted or top-dose-only effect, or another doubt; inactive = no such curve, though single readings can be large; an effect the other way counts as inactive or inconclusive. % is set by controls: 0 for no effect and ±100 for the full control effect.

Screening COc1ccccc1C(=O)Nc1ccc(-c2nc3ccccc3s2)c(C)c1 returned HCMV inh -18 and Sm TGR block 6%.
Screening COc1ccc(CCN(C)C/C=C/c2ccccc2[N+](=O)[O-])cc1OC returned HCMV inh 87, Pf growth 96h inconclusive, Pf growth 48h -26%, Sm TGR block -21% and Giardia FBPA inh inconclusive.
`C/C(=N/NC(=O)OC(C)(C)C)c1ccco1` gave HCMV inh 42, Pf growth 96h 53%, Pf growth 48h 92%, Sm TGR block -20% and Giardia FBPA inh -2%.
`O=C(NCc1ccco1)c1ccc(Cn2c(=O)c3ccccc3n(Cc3cccc(F)c3)c2=O)cc1` gave HCMV inh -23, Sm TGR block 3% and Giardia FBPA inh 2%.
`COc1ccccc1C(=O)O/N=C(\N)c1ccccc1Cl` gave HCMV inh 16, Pf growth 96h 5%, Pf growth 48h 192%, Sm TGR block -9% and Giardia FBPA inh -8%.
For Cc1c(NC(=O)c2cccc(-c3cc4ccccc4oc3=O)c2)cccc1-c1nc2ncccc2o1 the results were HCMV inh -68*, Pf growth 96h inconclusive, Pf growth 48h inconclusive, Sm TGR block 6% and Giardia FBPA inh -4%.
Screening CCOC(=O)N1CCN(C(=O)c2oc3ccc(S(=O)(=O)N4CCCCCC4)cc3c2C)CC1 returned HCMV inh inconclusive, Pf growth 96h inconclusive, Pf growth 48h 12µM*, Sm TGR block -11% and Giardia FBPA inh 0%.
Cc1nc(NC(=O)CSc2nnc(Cn3nnc4ccccc43)n2C)sc1C was read as HCMV inh -19, Pf growth 96h inconclusive, Pf growth 48h -4%, Sm TGR block 5% and Giardia FBPA inh 2%.
CCNc1nc(C)cc(COC)c1C#N was read as HCMV inh 82, Pf growth 96h -1%[5.75 µM], Pf growth 48h 2%, Sm TGR block 25µM* and Giardia FBPA inh 5%.
`Cc1ccc(C2CC2c2n[nH]c(=S)n2-c2ccc(C)cc2)cc1` (centres undefined) gave HCMV inh -8, Pf growth 48h -1%, Sm TGR block 2% and Giardia FBPA inh 4%.
O=C(c1cc(-c2ccc(Br)cc2)n[nH]1)N1CCN(S(=O)(=O)c2ccc(Br)s2)CC1 was read as HCMV inh active and Sm TGR block -2%.
For COc1ccc(/C(N)=N/OC(=O)c2cccc([N+](=O)[O-])c2C)cc1OC the results were Pf growth 96h 13µM*, Sm TGR block -1% and Giardia FBPA inh -3%.
Screening COc1cccc(Cn2cnc3c(NS(=O)(=O)c4ccc(Cl)cc4)c(C)c(C)cc32)c1 returned HCMV inh 9, Pf growth 96h 4.7µM*, Pf growth 48h 13µM*, Sm TGR block -11% and Giardia FBPA inh -1%.
C[C@@]12CCC=C[C@H]1[C@H](c1ccc3ccccc3c1)N(Cc1ccccc1)C2=O was read as HCMV inh 4, Pf growth 96h 9.3µM*, Pf growth 48h inconclusive, Sm TGR block -18% and Giardia FBPA inh -1%.
For Cc1ccc(CN2CCC(CNC(=O)Nc3c(C)cccc3C)C2)cc1 (centres undefined) the results were HCMV inh -5 and Sm TGR block -3%.
COc1cc(Br)c(C(C)NC(=O)c2ccccc2)cc1OC (centres undefined) was read as HCMV inh 9, Pf growth 96h 12µM*, Pf growth 48h 13µM*, Sm TGR block 4% and Giardia FBPA inh 11%.
`Cc1ccc(CN(C)C(=O)c2cc(COc3cccc(C(F)(F)F)c3)on2)o1` gave HCMV inh 148, Pf growth 96h 28%, Pf growth 48h 12%, Sm TGR block 10µM* and Giardia FBPA inh -1%.
For Clc1cccc(Cl)c1CNc1ccc(N2CCCC2)cc1 the results were HCMV inh -77*, Pf growth 96h 20%, Pf growth 48h inconclusive, Sm TGR block inconclusive and Giardia FBPA inh inconclusive.
Screening Cc1cc(C)c2c(c1)C1C=CCC1C(c1ccc(S(=O)(=O)N3CCOCC3)cc1)N2 (centres undefined) returned HCMV inh 0, Pf growth 96h inconclusive, Pf growth 48h inconclusive, Sm TGR block 1.6µM* and Giardia FBPA inh 1%.
CCCn1c(C)cc(/C=C(\C#N)C(=O)OCC(=O)Nc2ccc(OC)c(Cl)c2)c1C was read as HCMV inh -11, Pf growth 96h inconclusive, Pf growth 48h 7%, Sm TGR block 3% and Giardia FBPA inh -1%.
COc1ccc2c(c1)c1c(c(=O)n(-c3ccccc3C)c(=O)n1CC(=O)NCc1ccc(C)cc1)n2C was read as HCMV inh inconclusive and Sm TGR block 4%.
`COc1ccc(-c2cc(NC=O)c3ncc(-c4cccc(C(=O)NCCN(C)C)c4)n3c2)cc1` gave HCMV inh -66*.
`COc1ccc(O[C@H]2C=C[C@@H](c3ccccc3)O[C@@H]2CO/N=C(\C)CCC(=O)OC[C@H]2O[C@H](c3ccccc3)C=C[C@@H]2Oc2ccc(OC)cc2)cc1` gave Pf growth 96h 2.3µM*, Pf growth 48h 2.6µM*, Sm TGR block inconclusive and Giardia FBPA inh -2%.
`CCOc1ccc(CSc2nc(C)cc(COC)c2C#N)cc1OCC` gave HCMV inh 22, Pf growth 96h -15%, Pf growth 48h 13µM*, Sm TGR block 3% and Giardia FBPA inh -5%.
`Cc1cccc2nc(CSCc3ccco3)cn12` gave HCMV inh 159, Pf growth 96h inactive, Pf growth 48h 64%, Sm TGR block 28µM* and Giardia FBPA inh inconclusive.
COc1cc(OC)cc(-c2cc3nc(C)c(CCC(=O)NCc4ccccc4)c(C)n3n2)c1 was read as HCMV inh -69*, Pf growth 96h inconclusive, Pf growth 48h inconclusive, Sm TGR block -12% and Giardia FBPA inh -7%.
Screening O[C@@H]1CO[C@H]2C1OC[C@@H]2O (some centres undefined) returned Giardia FBPA inh 2%.
Screening Cc1cc(=O)oc2c(C(=O)/C=C\c3cccs3)c(O)ccc12 returned HCMV inh inconclusive, Pf growth 96h 13µM*, Pf growth 48h -9%, Sm TGR block -10% and Giardia FBPA inh -2%.
`Cc1ccc(C)c(NC(=O)Cn2c(=O)oc3cc(S(=O)(=O)NCc4ccccc4)ccc32)c1` gave HCMV inh -5 and Sm TGR block -3%.

Assay outcomes as filed in PubChem BioAssay.
